# Reference: the supplement of paper PMC8975748
# Structures can show the parent of a compound that is named as a salt.
# System: Saccharomyces cerevisiae BY4741 SeMeCo community
# Assay: z-score of subpopulation abundance vs DMSO median, subpopulation auxotrophic for UM; higher = larger share of this subpopulation than in DMSO controls
# Conditions: 10 µM; 24 h; SM minimal medium; subpopulation (auxotrophy): UM
# Procedure: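 Fluorescent four-plasmid SeMeCo (self-establishing metabolically cooperating S. cerevisiae BY4741 community; plasmids pH-mRuby2, pL-mWasabi, pU-eCFP, pM-TagRFP657) was grown 24 h in minimal SM medium with each Selleck FDA-approved drug at 10 µM in 384-well plates. Cells were fixed and imaged by high-content confocal microscopy. For each auxotrophic subpopulation (and the prototroph), a z-score gives the deviation from the DMSO vehicle-control population median.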
row,Compound,z-score of subpopulation abundance
1,CC(C)N(CCC(C(N)=O)(c1ccccc1)c1ccccn1)C(C)C (stereo not given) [Disopyramide],-0.64
2,Oc1cccc2cccnc12 [8-Hydroxyquinoline],-1.16
3,NCCc1c[nH]c2ccc(O)cc12 [Serotonin HCl],-0.02
4,CC[N+](C)(CC)CCOC(=O)C(O)(c1ccccc1)c1ccccc1 [Methylbenactyzine Bromide],-0.66
5,CN1C(=O)COc2c(C(=O)NC3CN4CCC3CC4)cc(Cl)cc21 (stereo not given) [Azasetron HCl],0.66
6,CC[C@H]1CN2CC[C@]3(C(=O)Nc4ccccc43)[C@@H]2C[C@@H]1/C(=C\OC)C(=O)OC [Rhynchophylline],1.19
7,CN(C)C(=O)Oc1ccc[n+](C)c1 [Pyridostigmine Bromide],0.25
8,N[C@@H]1C[C@H]1c1ccccc1 [Tranylcypromine (2-PCPA) HCl],-0.34
9,C=C(C)[C@H]1Cc2c(ccc3c2O[C@@H]2COc4cc(OC)c(OC)cc4[C@@H]2C3=O)O1 [Rotenone (Barbasco)],0.29
10,CC[C@@H](C(N)=O)N1CCCC1=O [Levetiracetam],-0.62
11,CCOC(=O)Nc1ccc(NCc2ccc(F)cc2)cc1N [Retigabine],-1.09
12,COc1ccc2c3c([nH]c2c1)C(C)=NCC3 [Harmaline],-9.37
13,Oc1cc(Cl)ccc1Oc1ccc(Cl)cc1Cl [Triclosan],-2.84
14,CC[C@H]1[C@@H]2C[C@H]3[C@@H]4N(C)c5ccccc5[C@]45C[C@@H]([C@@H]2[C@H]5O)N3[C@@H]1O [Ajmaline],-0.04
15,COc1ccc2c(c1)[C@]13CCCC[C@@H]1[C@H](C2)N(C)CC3 [Dextromethorphan hydrobromide hydrate],-0.52
16,C[N+]12CCC(CC1)C(OC(=O)C(O)(c1ccccc1)c1ccccc1)C2 (stereo not given) [Clidinium Bromide],-0.38
17,CC(=O)OCC1=C(C(=O)O)N2C(=O)C(N)C2SC1 (stereo not given) [7-Aminocephalosporanic acid],0
18,COc1cc2c(cc1OC)C1CC(=O)C(CC(C)C)CN1CC2 (stereo not given) [Tetrabenazine (Xenazine)],-0.68
19,CN[C@@H]1[C@@H](O)[C@@H](O[C@@H]2[C@@H](O)[C@H](O[C@H]3O[C@H](CN)CC[C@H]3N)[C@@H](N)C[C@H]2N)OC[C@]1(C)O.CN[C@@H]1[C@@H](O)[C@@H](O[C@@H]2[C@@H](O)[C@H](O[C@H]3O[C@H]([C@@H](C)N)CC[C@H]3N)[C@@H](N)C[C@H]2N)OC[C@]1(C)O.CN[C@@H]1[C@@H](O)[C@@H](O[C@@H]2[C@@H](O)[C@H](O[C@H]3O[C@H]([C@@H](C)NC)CC[C@H]3N)[C@@H](N)C[C@H]2N)OC[C@]1(C)O [Gentamicin Sulfate],-0.75
20,CN(C)[C@@H]1C(=O)C(C(N)=O)=C(O)[C@@]2(O)C(=O)C3=C(O)c4c(O)cccc4[C@@](C)(O)[C@H]3C[C@@H]12 [Tetracycline HCl],0.64

row,Compound,z-score of subpopulation abundance
1,CCN1CC2(OC(=O)c3ccccc3NC(C)=O)CCC(OC)C34C1C(CC23)C1(O)CC(OC)C2CC4C1(O)C2OC (stereo not given) [Lappaconitine],0.23
2,C=CN1CCCC1=O.II [Povidone iodine],0.16
3,CCN(C)C(=O)Oc1cccc([C@H](C)N(C)C)c1 [Rivastigmine Tartrate],-0.84
4,CN(C)C(=O)Oc1cccc([N+](C)(C)C)c1 [Neostigmine Bromide],-0.71
5,CN[C@@H]1[C@@H](O)[C@@H](O[C@@H]2[C@@H](O)[C@H](O[C@H]3O[C@H]([C@@H](C)O)[C@@H](O)[C@H](O)[C@H]3N)[C@@H](N)C[C@H]2N)OC[C@]1(C)O [Geneticin (G418 Sulfate)],-0.56
6,Cc1cc(C(C#N)c2ccc(Cl)cc2)c(Cl)cc1NC(=O)c1cc(I)cc(I)c1O (stereo not given) [Closantel],-0.03
7,COc1ccc2[nH]cc(CCN)c2c1 [5-Methoxytryptamine],1.16
8,CN1[C@@H]2CC[C@H]1C[C@@H](OC(=O)C(CO)c1ccccc1)C2 (stereo not given in full) [Atropine sulfate monohydrate],0.69
9,Cc1cc(O)ccc1Cl [Chlorocresol],-0.48
10,C[N+]1(C)[C@@H]2C[C@@H](OC(=O)[C@H](CO)c3ccccc3)C[C@H]1[C@@H]1O[C@@H]12 [Methscopolamine],1.32
11,C[C@H]1O[C@H](O[C@H]2[C@H](O)[C@@H](O)[C@@H](O)[C@H](O)[C@@H]2O)[C@@H](N)C[C@@H]1NC(=N)C(=O)O [Kasugamycin hydrochloride],-0.17
12,COc1ccc(C(CN(C)C)C2(O)CCCCC2)cc1 (stereo not given) [Venlafaxine],0.35
13,C[C@@H]1O[C@@H](O[C@H]2C[C@@H](O)[C@]3(CO)[C@H]4[C@H](O)C[C@]5(C)[C@@H](C6=CC(=O)OC6)CC[C@]5(O)[C@@H]4CC[C@]3(O)C2)[C@H](O)[C@H](O)[C@H]1O [Ouabain],0.06
14,CCCN1C[C@H](CSC)C[C@@H]2c3cccc4[nH]cc(c34)C[C@H]21 [Pergolide Mesylate],-0.77
15,"NCC(O)c1ccc(O)cc1 (racemic) [(+,-)-Octopamine HCl]",-0.79
16,CC(C)=CCOc1c2occc2cc2ccc(=O)oc12 [Imperatorin],0.52
17,CN1[C@@H]2C[C@@H](OC(=O)[C@H](CO)c3ccccc3)C[C@H]1[C@@H]1O[C@@H]12 [Scopolamine HBr trihydrate],-0.11
18,COC(=O)C1=CCCN(C)C1 [Arecoline HBr],0.61
19,CN(C)[C@@H]1C(=O)C(C(N)=O)=C(O)[C@@]2(O)C(=O)C3=C(O)c4c(O)cccc4[C@@](C)(O)[C@H]3[C@H](O)[C@@H]12 [Oxytetracycline Dihydrate],-0.39
20,C[CH2][Hg][S]c1ccccc1C(=O)[O-].[Na+] [Thimerosal],6.06
